Assay results from PubChem BioAssay.
Inconclusive results are not listed. Calls of active or inactive are those of the source.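 How the source made its calls, unless noted: active means GFP signal, as percent of the solvent control, above the screen mean plus 3 SD, about 149; inconclusive means no reading because the compound's own fluorescence upset strain identification; inactive means the rest.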 Peptide text beside a SMILES is read from it. * marks the point of attachment. Boc = CC(C)(C)OC(=O)*; OBn = c1ccc(CO*)cc1

Tests used:
[1] = yeast TOR pathway RPL19A-GFP modulators, primary screen, cell-based, S. cerevisiae, multiplex flow cytometry (AID 1862; in the data active means percent of DMSO control GFP below about 86%;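 further: lower values mimic rapamycin by blocking the RPL19A rise seen in DMSO cells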); details: S. cerevisiae RPL19A-GFP strain, flow cytometry fluorescence, 3 h; at 10 µM; stronger effect = lower value
[2] = modulators of MEP2-GFP levels in yeast, primary screen, S. cerevisiae, multiplex flow cytometry (AID 1867;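 active means GFP response, as percent of the DMSO control, above the screen-wide mean plus 3 SD, about 139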;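 further: median GFP channel fluorescence of barcode-gated MEP2-GFP cells measured by flow cytometry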); details: S. cerevisiae MEP2-GFP strain, 3 h, at 10 µM, stronger effect = higher value, 100% means same as DMSO wells
[3] = modulators of CIT2-GFP expression in yeast, primary screen, S. cerevisiae, GFP fusion, multiplex flow cytometry (AID 1870;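 active means percent response above a set limit, the screen-wide mean plus 3 SD, cut at about 130% in these data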;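 further: barcoded CIT2-GFP strain pooled with four other GFP strains with rapamycin as positive control; median GFP fluorescence per well over plate mean of DMSO wells so 100% = DMSO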); details: 3 h, at 10 µM, stronger effect = higher value
[4] = modulators of LAP4-GFP expression in yeast, primary screen, S. cerevisiae, multiplex flow cytometry (AID 1873); details: 3 h, at 10 µM, stronger effect = higher value
[5] = modulators of AGP1-GFP expression in yeast TOR pathway, primary screen, cell-based, multiplex flow cytometry, S. cerevisiae (AID 1887;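 active means GFP signal above the screen-wide mean plus 3 SD, that is over about 124.5% of the solvent control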;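 further: AGP1-GFP fusion strain of S. cerevisiae within a five-strain barcoded multiplex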); details: 3 h, at 10 µM, stronger effect = higher value
[6] = inhibitors of CD8+ T cell-vesicle binding, pilot screen, LFA-1/ICAM-1 modulator project, MLPCN validation set, flow cytometry (AID 2523;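 active means response below a set limit, under 55% cells CD8-positive and vesicle-bound, and CD8 cells' 90th-percentile brightness under 279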;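 on vesicle binding response: mean PE anti-B7-1 fluorescence of CD8+ cells relative to row control; 100% = QL9-loaded vesicles with DMSO vehicle in the same plate row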); details: 2C mouse CD8+ T cells, at 7 µM, stronger effect = lower value; double positive events: measured here: CD8+/vesicle+ event percentage
[7] = molecular target: Integrin beta-1 (Homo sapiens) + Integrin alpha-4 (Homo sapiens) (UniProt P13612+P05556); experiment: inhibition of HUTS-21 binding to VLA-4, pilot screen, VLA-4 allosteric modulator project, U937 cells, HUTS-21 mAb, flow cytometry, validation set (AID 2674;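 active means inhibition above 50%, about 3 SD of the validation set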;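 further: antibody binding induced by the VLA-4 ligand LDV present at three times its Kd; 0% = LDV ligand with antibody and no compound and 100% = antibody without LDV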); details: HUTS-21 LIBS mAb binding, at 6.7 µM, stronger effect = higher value, binding induced by LDV ligand
[8] = superoxide lowering in aged yeast cells, pilot screen, validation compound set (AID 2706;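 active means superoxide response below 65% of plate, a cut near 3 SD across the whole screen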;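 further: yeast exposed to compound for one week at 30 degrees C before staining; 100% = mean of all compound wells on the same plate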); details: S. cerevisiae aging, superoxide DHE fluorescence; at 10 µM, stronger effect = lower value
[9] = molecular target: Beta-adrenergic receptor kinase 1 (Homo sapiens) (UniProt P25098); experiment: GRK2 binders displacing RNA aptamer, biochemical, validation, human GRK2, bead flow cytometry (AID 488806;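 active means aptamer binding inhibition above 30%, about 3 SD of noise from non-fluorescent compounds; inactive means inhibition at or below 30%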); details: bead-bound GRK2, FAM-aptamer displacement, at 10 µM, stronger effect = higher value
[10] = molecular target: Beta-2 adrenergic receptor (Homo sapiens) (UniProt P07550); experiment: beta2AR agonists driving receptor internalization, pilot screen, cell-based, FAP fluorogen, flow cytometry, validation set (AID 504459;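 active means percent response above 42, roughly 3 SD of non-fluorescent test compounds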;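 further: agonist-driven loss of surface beta2AR via internalization measured by FAP dye flow cytometry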); details: Am2.2-beta2AR cells, FAP surface receptor flow cytometry; at 10 µM; stronger effect = higher value
[11] = yeast V-ATPase proton transport modulators, S. cerevisiae, pHLuorin, HTS validation (AID 504600; in the data active means response above about 15%;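 further: plate controls were DMSO for no effect and reference compound for full effect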); details: S. cerevisiae pHLuorin cytosolic pH, at 10 µM, stronger effect = higher value
[12] = system: anti-desmoglein-3 scFv antibody binding to human DSG3; experiment: inhibitors of anti-DSG3 scFv binding to DSG3, pilot screen, biochemical, validation compound set, bead-based, flow cytometry (AID 588368;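 active means binding below the plate cutoff, the plate median minus 3 SD, with a reading above zero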;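 further: signal is the median channel fluorescence of bead-bound GFP antibody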); details: Protein G beads, DSG3-Fc, scFv-GFP binding, at 10 µM, stronger effect = lower value
[13] = inhibitors of fungal efflux pumps CDR1, CDR2, MDR1, pilot screen, validation compound set, multiplex, phenotypic (AID 588506;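 active means efflux inhibition above 0.42, the validation set average plus 4 SD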;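 further: Nile Red retained in cells so higher fluorescence means more efflux inhibition; 0 = negative control wells and 1 = enniatin B 25 µM full block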); details: S. cerevisiae pump-expressing triplex, Nile Red efflux flow cytometry; at 10 µM; stronger effect = higher value; the pumps come from Candida albicans
[14] = molecular target: ATP-binding cassette sub-family B member 6 (Homo sapiens) (UniProt Q9NP58); experiment: ABCB6 transporter inhibitors, pilot screen, K562-ABCB6 cells, flow cytometry, validation set (AID 588550;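 active means inhibition above the screen-wide mean plus 3 SD, about 51%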;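 further: 0% = DMSO wells and 100% = benzethonium chloride 70 µM positive control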); details: K562-ABCB6 porphyrin accumulation, 1 h, at 10 µM, stronger effect = higher value
[15] = promoters of myeloid differentiation in arrested cells, primary screen, cell-based, GFP/MAC1 double positive, flow cytometry, validation set (AID 588685;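 active means differentiation response of at least 50%, scaled between solvent and reference control, from cells with both markers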;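 further: compound exposure lasts four days before antibody staining and flow analysis; 0% = DMSO wells and 100% = 5 µM fulvestrant positive control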); details: ER-HoxA9 marrow cells, stronger effect = higher value, normalized: vehicle 0, fulvestrant 100
[16] = molecular target: AP-2 complex subunit beta (Homo sapiens) (UniProt P63010); experiment: inhibitors of arrestin peptide binding to AP2, pilot screen, biochemical, validation set, GST-AP2 beads, flow cytometry (AID 504541;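 active means inhibition above 54%, about 3 SD of non-fluorescent compounds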;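 further: AP2 carries R879A mutation and is captured from E. coli lysate; bead-bound FITC arrestin peptide fluorescence measuring arrestin peptide binding to AP2; 0% = DMSO wells and 100% = excess unlabeled arrestin peptide control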); details: FITC arrestin peptide, at 10 µM, stronger effect = higher value, AP2 beta2 appendage fragment, R879A mutant
Sequence of AP-2 complex subunit beta (Homo sapiens) (P63010 whole entry, looked up, the tested form may be a part, one chain of several): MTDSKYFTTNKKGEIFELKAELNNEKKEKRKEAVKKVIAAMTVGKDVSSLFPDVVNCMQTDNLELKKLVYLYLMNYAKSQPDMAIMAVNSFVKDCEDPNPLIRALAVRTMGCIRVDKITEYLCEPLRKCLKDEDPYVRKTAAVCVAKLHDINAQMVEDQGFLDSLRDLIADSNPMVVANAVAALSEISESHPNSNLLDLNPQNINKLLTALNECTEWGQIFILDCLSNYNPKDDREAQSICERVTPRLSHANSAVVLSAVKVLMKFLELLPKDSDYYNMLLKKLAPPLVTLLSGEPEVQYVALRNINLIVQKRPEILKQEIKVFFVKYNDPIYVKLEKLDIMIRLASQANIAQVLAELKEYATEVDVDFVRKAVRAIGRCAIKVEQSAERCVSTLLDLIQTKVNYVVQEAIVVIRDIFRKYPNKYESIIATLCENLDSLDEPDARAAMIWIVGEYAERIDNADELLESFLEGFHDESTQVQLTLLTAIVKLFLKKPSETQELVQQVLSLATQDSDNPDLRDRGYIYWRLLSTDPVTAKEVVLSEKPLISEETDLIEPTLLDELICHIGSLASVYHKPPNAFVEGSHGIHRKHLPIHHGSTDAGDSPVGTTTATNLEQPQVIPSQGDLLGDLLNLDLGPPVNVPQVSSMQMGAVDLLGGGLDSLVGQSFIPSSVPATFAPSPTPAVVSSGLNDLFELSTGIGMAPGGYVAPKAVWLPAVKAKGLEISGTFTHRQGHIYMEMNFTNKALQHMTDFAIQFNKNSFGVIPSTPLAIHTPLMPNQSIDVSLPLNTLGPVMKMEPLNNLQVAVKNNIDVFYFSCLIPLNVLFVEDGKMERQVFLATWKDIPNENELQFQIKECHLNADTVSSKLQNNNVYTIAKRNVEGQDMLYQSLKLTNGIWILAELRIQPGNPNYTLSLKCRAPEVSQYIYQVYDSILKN

Sequence of Beta-2 adrenergic receptor (Homo sapiens) (P07550 whole entry, looked up): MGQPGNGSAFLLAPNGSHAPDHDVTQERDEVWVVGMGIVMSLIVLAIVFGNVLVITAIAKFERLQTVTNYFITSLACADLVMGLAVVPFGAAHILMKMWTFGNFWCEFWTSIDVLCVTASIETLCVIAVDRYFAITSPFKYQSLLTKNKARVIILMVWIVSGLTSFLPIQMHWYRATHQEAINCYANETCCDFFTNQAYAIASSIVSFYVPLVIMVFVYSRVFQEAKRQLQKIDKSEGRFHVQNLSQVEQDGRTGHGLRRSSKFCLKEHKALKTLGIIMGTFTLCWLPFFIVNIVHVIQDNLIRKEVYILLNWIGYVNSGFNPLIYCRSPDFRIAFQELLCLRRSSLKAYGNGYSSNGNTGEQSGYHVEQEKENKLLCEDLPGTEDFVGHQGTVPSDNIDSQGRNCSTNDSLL
Sequence of Beta-adrenergic receptor kinase 1 (Homo sapiens) (P25098 whole entry, looked up): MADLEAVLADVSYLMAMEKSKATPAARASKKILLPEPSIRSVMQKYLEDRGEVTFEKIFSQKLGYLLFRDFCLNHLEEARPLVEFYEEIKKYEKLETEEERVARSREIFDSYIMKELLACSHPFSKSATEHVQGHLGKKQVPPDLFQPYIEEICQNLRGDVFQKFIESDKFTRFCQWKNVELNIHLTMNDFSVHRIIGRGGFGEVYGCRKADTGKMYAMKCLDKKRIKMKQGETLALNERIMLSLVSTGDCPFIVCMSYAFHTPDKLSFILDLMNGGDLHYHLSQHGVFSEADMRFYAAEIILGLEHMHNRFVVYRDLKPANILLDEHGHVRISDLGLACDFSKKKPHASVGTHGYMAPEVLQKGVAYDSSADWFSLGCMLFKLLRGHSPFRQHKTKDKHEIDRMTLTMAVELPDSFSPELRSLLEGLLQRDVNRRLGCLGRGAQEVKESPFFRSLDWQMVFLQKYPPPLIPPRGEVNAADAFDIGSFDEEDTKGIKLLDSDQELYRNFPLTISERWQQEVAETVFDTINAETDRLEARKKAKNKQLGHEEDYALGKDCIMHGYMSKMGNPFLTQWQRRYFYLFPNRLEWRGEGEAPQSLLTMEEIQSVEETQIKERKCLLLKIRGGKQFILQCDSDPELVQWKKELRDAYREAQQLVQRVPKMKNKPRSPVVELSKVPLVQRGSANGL
Sequence of Integrin beta-1 (Homo sapiens) + Integrin alpha-4 (Homo sapiens) (P05556 whole entry, looked up): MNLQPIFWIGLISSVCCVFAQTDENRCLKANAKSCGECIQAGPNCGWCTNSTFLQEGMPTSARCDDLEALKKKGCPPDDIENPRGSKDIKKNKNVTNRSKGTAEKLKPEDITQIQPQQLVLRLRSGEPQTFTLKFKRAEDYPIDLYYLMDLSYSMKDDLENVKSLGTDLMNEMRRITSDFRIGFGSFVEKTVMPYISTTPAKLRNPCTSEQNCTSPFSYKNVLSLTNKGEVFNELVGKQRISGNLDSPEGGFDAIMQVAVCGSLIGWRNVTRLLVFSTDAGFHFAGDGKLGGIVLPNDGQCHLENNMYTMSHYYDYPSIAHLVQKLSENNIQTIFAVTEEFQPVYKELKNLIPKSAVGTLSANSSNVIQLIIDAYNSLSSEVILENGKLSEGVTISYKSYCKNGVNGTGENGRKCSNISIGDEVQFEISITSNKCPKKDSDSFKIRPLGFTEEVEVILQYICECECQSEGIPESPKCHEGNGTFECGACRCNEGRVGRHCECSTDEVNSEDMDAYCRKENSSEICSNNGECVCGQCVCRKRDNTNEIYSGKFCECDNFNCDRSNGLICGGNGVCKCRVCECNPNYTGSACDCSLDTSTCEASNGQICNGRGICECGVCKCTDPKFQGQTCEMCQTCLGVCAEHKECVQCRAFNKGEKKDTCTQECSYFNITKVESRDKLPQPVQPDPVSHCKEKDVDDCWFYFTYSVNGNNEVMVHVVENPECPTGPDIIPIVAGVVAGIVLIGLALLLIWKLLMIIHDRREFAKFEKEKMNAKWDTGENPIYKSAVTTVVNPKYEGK
Sequence of Integrin beta-1 (Homo sapiens) + Integrin alpha-4 (Homo sapiens) (P13612 whole entry, looked up): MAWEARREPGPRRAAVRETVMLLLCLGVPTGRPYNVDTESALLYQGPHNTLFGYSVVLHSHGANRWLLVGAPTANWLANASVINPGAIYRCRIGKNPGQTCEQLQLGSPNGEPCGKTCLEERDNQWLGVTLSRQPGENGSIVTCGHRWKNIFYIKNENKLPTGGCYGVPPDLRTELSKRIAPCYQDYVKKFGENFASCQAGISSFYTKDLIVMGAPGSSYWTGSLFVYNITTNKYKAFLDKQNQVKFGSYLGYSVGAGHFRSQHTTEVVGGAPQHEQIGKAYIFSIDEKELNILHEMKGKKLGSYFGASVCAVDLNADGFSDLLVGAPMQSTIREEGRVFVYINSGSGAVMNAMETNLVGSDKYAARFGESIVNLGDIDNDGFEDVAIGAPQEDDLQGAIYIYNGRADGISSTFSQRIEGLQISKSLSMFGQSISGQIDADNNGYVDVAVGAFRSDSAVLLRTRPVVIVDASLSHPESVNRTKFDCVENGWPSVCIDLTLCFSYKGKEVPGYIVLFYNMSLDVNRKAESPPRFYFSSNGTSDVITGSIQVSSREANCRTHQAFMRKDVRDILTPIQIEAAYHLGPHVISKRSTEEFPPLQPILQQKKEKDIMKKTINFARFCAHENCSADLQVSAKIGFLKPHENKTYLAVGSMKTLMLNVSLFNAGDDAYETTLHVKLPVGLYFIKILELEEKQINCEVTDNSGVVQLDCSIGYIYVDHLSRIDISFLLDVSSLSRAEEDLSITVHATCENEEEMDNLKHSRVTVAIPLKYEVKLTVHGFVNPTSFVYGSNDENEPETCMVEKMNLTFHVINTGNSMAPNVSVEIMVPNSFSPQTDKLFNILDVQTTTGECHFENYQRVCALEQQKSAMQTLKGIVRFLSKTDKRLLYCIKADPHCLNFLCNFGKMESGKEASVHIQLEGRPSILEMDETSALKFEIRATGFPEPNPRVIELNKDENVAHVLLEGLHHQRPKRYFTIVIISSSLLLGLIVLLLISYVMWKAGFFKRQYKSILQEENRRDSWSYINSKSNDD
Sequence of ATP-binding cassette sub-family B member 6 (Homo sapiens) (Q9NP58 whole entry, looked up): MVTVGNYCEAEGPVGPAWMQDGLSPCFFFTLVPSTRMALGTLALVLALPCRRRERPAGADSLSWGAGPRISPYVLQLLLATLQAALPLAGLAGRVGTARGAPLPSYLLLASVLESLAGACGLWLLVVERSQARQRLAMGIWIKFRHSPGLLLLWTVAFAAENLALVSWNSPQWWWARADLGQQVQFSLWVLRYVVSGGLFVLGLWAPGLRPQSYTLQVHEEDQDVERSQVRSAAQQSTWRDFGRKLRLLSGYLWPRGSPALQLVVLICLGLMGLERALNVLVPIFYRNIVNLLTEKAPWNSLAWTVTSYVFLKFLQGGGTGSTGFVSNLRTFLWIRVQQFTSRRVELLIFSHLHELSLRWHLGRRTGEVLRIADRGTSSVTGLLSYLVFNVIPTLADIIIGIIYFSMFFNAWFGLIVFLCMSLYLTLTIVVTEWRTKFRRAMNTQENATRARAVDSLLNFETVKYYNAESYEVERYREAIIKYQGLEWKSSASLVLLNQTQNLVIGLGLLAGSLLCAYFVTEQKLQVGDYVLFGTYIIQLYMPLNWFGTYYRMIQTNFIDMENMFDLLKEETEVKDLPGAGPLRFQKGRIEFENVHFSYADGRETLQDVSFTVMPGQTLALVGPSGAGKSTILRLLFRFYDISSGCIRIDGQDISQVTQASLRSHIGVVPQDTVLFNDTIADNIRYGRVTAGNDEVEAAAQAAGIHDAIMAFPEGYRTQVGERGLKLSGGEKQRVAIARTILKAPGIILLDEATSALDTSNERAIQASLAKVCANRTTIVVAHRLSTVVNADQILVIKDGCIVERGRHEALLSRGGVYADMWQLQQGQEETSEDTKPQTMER

Row | SMILES | percent of DMSO control GFP [1] | GFP response vs DMSO [2] | percent response of DMSO control [3] | GFP response vs DMSO [4] | GFP response, % of DMSO [5] | double positive events [6] [%] | vesicle binding response [6] | inhibition [7] | superoxide response (% of plate) [8] | aptamer binding inhibition [9] | response [10] | response [11] | binding (% of control) [12] | efflux inhibition (fraction of control) [13] | inhibition [14] | differentiation response [15] | inhibition [16]
1 | CCC(C)NCCOCCOc1ccc(Cl)c2ccccc12 (stereo not given) | 96.6% (inactive) | 123% (inactive) | 107% (inactive) | 99% (inactive) | 96.1% (inactive) | 56.7 | 204% (inactive) | 26.8% (inactive) | 83.4% (inactive) | -5% (inactive) | 34.5% (inactive) | -0.59% (inactive) | 108% (inactive) | 0.09 (inactive) | 6% (inactive) | 24.6% (inactive) | –
2 | COc1ccc(C2C(=O)c3ccccc3C2=O)cc1 | 97.8% (inactive) | 101% (inactive) | 102% (inactive) | 111% (inactive) | 94.8% (inactive) | 55.9 | 198% (inactive) | 0.69% (inactive) | 96.8% (inactive) | 1% (inactive) | – | -9.82% (inactive) | 95.6% (inactive) | -0.24 (inactive) | 4% (inactive) | -18% (inactive) | -15.3% (inactive)
3 | COc1ccc2[nH]cc(C(=O)CCl)c2c1 | 103% (inactive) | 98.9% (inactive) | 102% (inactive) | 100% (inactive) | 102% (inactive) | 64.8 | 172% (inactive) | -3.04% (inactive) | 101% (inactive) | 4% (inactive) | – | -6.9% (inactive) | 98.2% (inactive) | -0.01 (inactive) | 3% (inactive) | 0% (inactive) | 24.1% (inactive)
4 | CC(C)CC(NC(=O)C(NC(=O)OC(C)(C)C)C(C)C)C(=O)NC(CCC(=O)OCc1ccccc1)C(N)=O (stereo not drawn) (Boc-Val-Leu-Glu(OBn)-NH2; configuration not given here) | 99.6% (inactive) | 98.9% (inactive) | 95.9% (inactive) | 84.3% (inactive) | 93.1% (inactive) | 65 | 186% (inactive) | 3.49% (inactive) | 94.3% (inactive) | 0% (inactive) | – | -7.35% (inactive) | 101% (inactive) | 0.41 (inactive) | 11% (inactive) | 22.4% (inactive) | 2.78% (inactive)
5 | CC(C(=O)O)c1ccc(N2Cc3ccccc3C2=O)cc1 (stereo not given) | 98.4% (inactive) | 103% (inactive) | 93.9% (inactive) | 119% (inactive) | 90.4% (inactive) | 62.1 | 2350% (inactive) | -7.47% (inactive) | 112% (inactive) | -4% (inactive) | 3.47% (inactive) | 0.33% (inactive) | 107% (inactive) | -0.41 (inactive) | 1% (inactive) | -1.12% (inactive) | –
6 | COc1ccc(C(=O)/C=C/c2ccc(OC(=O)c3cc(OC)c(OC)c(OC)c3)cc2)cc1 | 100% (inactive) | 102% (inactive) | 87.3% (inactive) | 114% (inactive) | 105% (inactive) | 60.7 | 179% (inactive) | -7.93% (inactive) | 96.7% (inactive) | -2% (inactive) | -6.42% (inactive) | -3.29% (inactive) | 97.4% (inactive) | 0.42 (inactive) | 0% (inactive) | 20.6% (inactive) | –
7 | CC(C)C[C@H](NC(=O)NC(C)C)C(=O)O | 103% (inactive) | 105% (inactive) | 95.5% (inactive) | 95.9% (inactive) | 99.8% (inactive) | 60.1 | 136% (inactive) | 9.63% (inactive) | 111% (inactive) | -1% (inactive) | 2.78% (inactive) | -3.73% (inactive) | 96.8% (inactive) | -0.12 (inactive) | 0% (inactive) | -10.4% (inactive) | -6.27% (inactive)
8 | COCCCC/C(=N\OCCN)c1ccc(C(F)(F)F)cc1 | 108% (inactive) | 108% (inactive) | 98.8% (inactive) | 93.3% (inactive) | 105% (inactive) | 60.3 | 182% (inactive) | 10% (inactive) | 102% (inactive) | -7% (inactive) | – | 1.1% (inactive) | 91.7% (inactive) | 0.18 (inactive) | 3% (inactive) | 139% (active) | -0.39% (inactive)
9 | CC(=O)c1c(N)nc2n(c1=O)CCCCC2 | 103% (inactive) | 102% (inactive) | 108% (inactive) | 93.3% (inactive) | 102% (inactive) | 55.2 | 201% (inactive) | 14.7% (inactive) | 94.2% (inactive) | 4% (inactive) | – | 0.91% (inactive) | 98.7% (inactive) | -0.09 (inactive) | 10% (inactive) | 9.49% (inactive) | 2.65% (inactive)
